Most compounds without a hit are left out; they make up all but 1.5% or so of the library.
PriA SSB inh: blocks PriA binding to SSB C-terminal tail. inhibition, % at 33 µM. 430,000 tested, 0.6% active. AlphaScreen SSBct-PriA binding, biotinylated peptide; in the data active = inhibition mostly above about 37%, no sharp cut-off; inactive = mostly below about 20%;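 note: plate controls were negative control peptide for no effect and reference peptide for full effect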
Sa ugtP lethal: compounds lethal to S. aureus RN4220 ugtP deletion mutant | 330,000 tested, 0.54% active | growth inhibition, % (test concentration not listed) | OD600 growth, 16 h | AID 1259309; in the data active = growth inhibition above about 68%;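 note: plate controls were untreated wells for no effect and antibiotic for full effect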
CCHF vOTU inh: blocks the CCHF virus ovarian tumor domain protease. 370,000 tested, 0.55% active. CCHFV vOTU protease, Pep-AMC fluorescence. inhibition, % at 11.5 µM; in the data active = inhibition above about 30%; note: 0% = vehicle wells with enzyme and 100% = no enzyme wells
VHR inh abs: DUSP3 (human) phosphatase inhibition | P51452 | recombinant VHR phosphatase, pNPP absorbance | inhibition, % at 13.3 µM | 290,000 tested, 0.52% active; in the data active = inhibition above about 50%
Target sequence (P51452 whole entry, looked up): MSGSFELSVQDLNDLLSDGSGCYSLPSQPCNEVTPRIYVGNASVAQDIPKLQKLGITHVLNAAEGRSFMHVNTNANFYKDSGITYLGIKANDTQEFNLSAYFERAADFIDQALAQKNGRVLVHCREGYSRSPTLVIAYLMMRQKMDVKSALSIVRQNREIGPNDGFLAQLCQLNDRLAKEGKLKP
Sa RN4220 lethal: kills Staphylococcus aureus RN4220 | inhibition, % (concentration not given with the values) | 330,000 tested, 0.33% active | S. aureus RN4220 growth, OD600, 16 h | AID 1259311; in the data active = inhibition above about 85%;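 note: plate controls were untreated cells for no effect and reference antibiotic for full effect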
* hit, by the source's call; x = no result shown.

SMILES	PriA SSB inh	Sa ugtP lethal	CCHF vOTU inh	VHR inh abs	Sa RN4220 lethal
COc1ccccc1OCC#CCNC(=O)c1ccc(Br)o1	-1.0	x	x	x	x
Cc1c(NC(=S)NN=C/C=C/c2ccc([N+](=O)[O-])cc2)c(=O)n(-c2ccccc2)n1C	6.3	88.5*	x	x	1.2
CCCCCCCCCCCCCCCCn1cc[n+](CC(C)=O)c1	-19.3	100.8*	x	33.2	100.2*
O=C(Nc1ccc2oc(-c3ccncc3)nc2c1)c1ccccc1	-6.8	10.6	-15.5	24.9	2.3
COc1ccc(C(=O)N/N=C(\C)c2ccc3c(c2)C2C=CCC2C(c2ccccc2)N3)cc1 (centres undefined)	x	x	x	12.7	x
COc1ccc(CC(=O)c2ccc(SC)cc2)cc1	-10.0	x	x	x	x
COC(=O)c1ccc(C(=O)Nc2nnc(-c3ccc4c(c3)CCCC4)o2)cc1	38.0*	x	x	x	x
O=C(CSc1nc(-c2ccccc2)c(-c2ccccc2)[nH]1)NCc1ccco1	41.5*	5.4	-6.2	16.1	-5.5
COc1ccccc1Nc1ccc2c(O)cc(S(=O)(=O)O)cc2c1	51.4*	5.0	20.0	x	8.0
Cc1cc(C)cc(NC(=O)C(=O)NCCc2ccco2)c1	-2.0	x	x	x	x
O=C(Cc1csc(Nc2cccc(Cl)c2)n1)Nc1ccc2c(c1)OCCO2	20.0*	x	x	x	x
Nc1ccc(S(=O)(=O)NC2=NCCCCC2)cc1N	4.7	7.2	-4.9	0.5	2.8
O=C(CNC(=O)C1COc2ccccc2O1)N/N=C\c1ccccc1Cl (centres undefined)	x	x	-0.4	55.6*	x
S=c1[nH]nc(-c2ccccn2)n1N=Cc1cccs1	57.6*	-3.7	x	x	1.4
O=S(=O)(NCC1CCN(Cc2cccs2)CC1)c1ccccc1F	-7.0	x	x	x	x
Cc1cc(NC(=O)c2ccco2)n(-c2nc3c(cnn3-c3ccc(F)cc3)c(=O)[nH]2)n1	-7.0	x	x	x	x
O=C1OCC/C1=C\c1ccc2c(c1)OCO2	6.1	3.8	19.5	52.3*	4.8
O=c1oc2cc(S(=O)(=O)N3CCOCC3)ccc2n1Cc1ccc([N+](=O)[O-])cc1	48.0*	x	x	x	x
COc1ccc(NC(=O)COc2ccc(/C=C/c3cc[n+](C)cc3)cc2OC)cc1	-6.1	2.8	4.6	-17.1	1.2
CSc1ccc([C@@H](O)CNS(=O)(=O)c2c(C)noc2C)cc1	5.0	x	x	x	x
CCOC(=O)N1CCN(Cc2c(F)cccc2Cl)CC1	-16.5	9.9	-4.8	50.8*	4.6
CC(=O)c1ccc(C(=O)N(CCCN(C)C)c2nc3cc(C)cc(C)c3s2)cc1	-4.0	x	x	x	x
COc1ccc(Br)c(C(=O)Nc2ccsc2-c2nc(C)no2)c1	4.0	x	x	x	x
Cc1oc2c(c1C(=O)c1ccccc1)C(=O)C(=O)c1ccccc1-2	26.0	93.7*	23.2	42.0	99.5*
O=c1cc(O)c(-c2ccc(Cl)cc2)c(Cl)[nH]1	-0.3	-0.2	5.7	8.7	3.2
SMILES	PriA SSB inh	Sa ugtP lethal	CCHF vOTU inh	VHR inh abs	Sa RN4220 lethal
CC1CC=CC2C1C(=O)N(Cc1ccccc1)C2c1ccc2ccccc2c1Br (centres undefined)	x	97.2*	x	x	87.9*
CCN(CC)C(=S)SSC(=S)N(CC)CC	2.8	99.4*	-8.6	16.3	28.4
Cc1cc(=O)n(-c2ccc(O)cc2)[nH]1	-8.0	82.2*	26.6	20.9	18.2
COc1ccc(-n2ccnc2SCC(=O)Nc2ccccc2)cc1	26.9	4.5	12.6	15.2	0.3
Cc1cc2cc(CNC(=S)Nc3ccccc3Cl)ccc2n1C	34.4	x	x	x	x
Cc1cccc(NS(=O)(=O)c2csc(C(N)=O)c2)c1	-12.0	4.4	9.7	10.4	2.4
O=C(NCCC(O)c1ccco1)C1CC(=O)N(c2ccc(F)cc2)C1 (centres undefined)	-13.0	x	x	x	x
Cc1cccc(Nc2nc(N)c([N+](=O)[O-])c(NCCO)n2)c1	0.0	x	5.6	-2.8	x
O=C(c1ccc(CNS(=O)(=O)c2ccccc2)cc1)N1CCN(c2ccccn2)CC1	2.6	-1.4	4.1	3.3	11.4
Cc1nn(C)c(C(=O)NN=Cc2cccc(Oc3ccccc3)c2)c1Br	8.9	x	x	x	x
CC(=O)c1sc(NC(=O)c2cc(C)n(C)n2)nc1C	-3.0	x	x	x	x
Cc1onc(-c2ccccc2)c1C(=O)N/N=C/c1ccc([N+](=O)[O-])c(O)c1	x	x	5.0	-18.6	x
CCN(Cc1ccc(OC)c(COC)c1)CC1CCCN(CCc2cccc(OC)c2)C1 (centres undefined)	-10.2	11.8	12.2	53.6*	3.6
Cc1ccc2nc(SCc3nc4ccc(Br)cn4c3Cl)[nH]c2c1	-16.0	x	x	x	x
O=C1C(=O)c2c(C(=O)c3ccccc3)coc2-c2ccccc21	-5.4	85.9*	23.9	-4.2	93.5*
O=C(Cn1nc(C2CC2)c2cnn(-c3ccc(F)cc3)c2c1=O)NCc1ccco1	-9.0	x	x	x	x
S=c1[nH]nc(-c2cc(-c3ccccc3)n[nH]2)n1/N=C/c1cccc(Cl)c1	x	x	-2.1	50.0*	x
CSc1ccc2nc(N3CCN(C(=O)COc4ccc(F)cc4)CC3)sc2c1	-1.0	x	x	x	x
Cc1cc(CNC(=O)Nc2ccc3c(c2)OCO3)c(C)o1	39.0*	x	x	x	x
CCc1ccccc1NC(=O)CCc1c(C)nn(-c2nc(C)cc(=O)[nH]2)c1C	17.0	x	x	x	x
CC(=O)Nc1ccc(S(=O)(=O)NCCc2ccoc2)cc1	0.0	x	x	x	x
COc1ccc(C(=O)c2cnc3cc4c(cc3c2C)OCO4)cc1	-5.0	-5.3	16.2	11.9	4.9
Cc1ccccc1NC(=S)NCc1ccc2c(c1)cc(C)n2C	35.7	5.0	-0.6	-7.3	21.6
N#Cc1nc(COc2ccc(Cl)cc2)oc1N1CCCCCC1	51.9*	4.1	9.3	-14.5	19.1
Cc1nn(Cc2c(F)cccc2Cl)c(C)c1NC(=O)C1CC1	-9.4	-9.8	-12.0	50.8*	1.5
SMILES	PriA SSB inh	Sa ugtP lethal	CCHF vOTU inh	VHR inh abs	Sa RN4220 lethal
COc1ccc(CCC(=O)Nc2ccc(-c3cn4nc(OC)ccc4n3)cc2)cc1	-3.0	x	x	x	x
CN1/C(=C/c2cc[n+](C)c3ccccc23)C=Cc2ccccc21	x	95.7*	x	16.3	99.5*
NC(=O)c1ccnc2c(O)cccc12	41.3*	-2.2	6.1	x	-1.2
Nc1nc(NCCOCCO)nc(N2CCCCCC2)c1[N+](=O)[O-]	-14.6	94.5*	3.5	20.1	85.8
NC(=NOC(=O)c1ccccc1)c1ccn[nH]1	-1.0	x	x	x	x
Nc1c(C(=O)Nc2ccc(S(=O)(=O)N3CCCC3)cc2)sc2nc3ccc(OC(F)(F)F)cc3cc12	-10.4	-9.9	x	-10.5	3.1
CCN1CCN(c2oc(COc3ccc(-c4ccccc4)cc3)nc2C#N)CC1	40.7*	9.0	-10.2	-11.6	23.3
COc1ccc(CN2CCNCC2)cc1	-0.9	1.8	-7.3	59.7*	3.5
Cc1ccc(C)c(C(O)=C2C(=O)C(=O)N(CCN3CCOCC3)C2c2ccc(C)o2)c1 (centres undefined)	-9.6	x	x	x	x
Nc1nc(NCCO)nc(N2CCCCCC2)c1[N+](=O)[O-]	-4.3	18.4	-9.9	12.5	27.3
CC(=O)OC1CC[C@@]2(C)C(=CCC3C2CC[C@]2(C)C(=O)CCC32)C1 (some centres undefined)	x	87.1*	x	x	-4.9
COc1ccc(-c2cc(=Nc3ccc(C)cc3)c3ccccc3o2)cc1	10.3	21.1	-15.3	5.4	-15.8
CN(CC(=O)Nc1ccccc1Cl)C(=O)COC(=O)c1cccs1	-0.4	-7.7	-13.6	x	-0.9
COc1cccc(NC(=O)CNC(=O)N2CC(=O)Nc3ccccc32)c1	-8.9	2.0	8.7	56.8*	0.2
COc1ccc(-c2nc(CN3CCC(C(=O)N4CCOCC4)CC3)c(C)o2)cc1C	0.0	7.3	-6.8	56.8*	1.5
CCOc1ccccc1NC(=O)CSc1nccn1-c1ccc(C(=O)NCc2cccs2)cc1	40.0*	x	x	x	x
CCN1/C(=C/c2ccc3cc(C)ccc3[n+]2CC)Sc2cc(C)ccc21	36.6	100.4*	1.3	12.3	100.2*
CC(=O)Nc1ccc(SCC(=O)Nc2ccc3c(c2)OCCO3)nn1	-5.0	x	x	x	x
Cc1cccc(-n2ccnc2SCC(=O)Nc2ccc([N+](=O)[O-])cc2)c1C	51.0*	x	x	x	x
CCOc1ccc(S(=O)(=O)NC[C@H](O)c2ccc(C(F)(F)F)cc2)cc1F	-7.0	x	x	x	x

Screens from PubChem.
